The source of these data is PubChem BioAssay (NCATS).

Assay [1] deals with Calcium and integrin-binding protein 1 (Homo sapiens) (UniProt Q99828). Put plainly: Primary qHTS for Identification of Calcium Integrin Binding Protein 1 (CIB1) Competitor (AID 1508620).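 Note: GST tagged CIB1 binding a fluorescein labelled alphaIIb integrin peptide tracer; top concentration of the series differs between compounds.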 In a few lines:
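Fluorescence polarization competition: CIB1-GST (1 uM final) preincubated with compound 15 min at room temperature, then FITC-labeled alphaIIb peptide (100 nM final) added for another 15 min. Polarization read at Ex 480/Em 540.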

A short description of assay [2]: Primary qHTS for inhibitors of nuclear receptor binding SET domain protein 2 (NSD2) in an isogenic RCH-ACV NSD2 p.E1099K mutant (9B) (AID 1645876). Note: nearly all actives have a fitted effect of over 70% in size. Note: potency is the fitted concentration of half-maximal effect.
Assay [3] is described as follows: Primary qHTS for small molecule stabilizers of the endoplasmic reticulum resident proteome: Secreted ER Calcium Modulated Protein (SERCaMP) assay (AID 1508630). In a few lines: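 The SH-SY5Y reporter protocol was run at 3 concentrations up to 38.3 uM (primary) or 11 concentrations (follow-up): 16 h compound, 100 nM thapsigargin for 4 h, then extracellular luciferase luminescence.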

Results filed as inconclusive are left out. Where a call stands in place of a potency, no number is given. Activity calls are given as the source filed them. Calls come from the whole dose curve; as a rule, active = well fitted curve in the direction sought with a large enough effect; inconclusive = small, poorly fitted or top-dose-only effect, or another doubt; inactive = no such curve, though single readings can be large; an effect the other way counts as inactive or inconclusive.

Chain of Calcium and integrin-binding protein 1 (Homo sapiens) (Q99828 whole entry, looked up): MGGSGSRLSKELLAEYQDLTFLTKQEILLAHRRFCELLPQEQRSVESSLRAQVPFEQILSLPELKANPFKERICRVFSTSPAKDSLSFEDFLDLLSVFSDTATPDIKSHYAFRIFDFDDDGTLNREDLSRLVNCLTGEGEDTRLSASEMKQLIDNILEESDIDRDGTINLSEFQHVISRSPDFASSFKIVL

On to `COC1C(O)C(C)OC(OC2C(CO)O[C@@H](O[C@@H]3CC4CCC5C(CC[C@]6(C)[C@@H](C7=CC(=O)OC7)CC[C@]56O)[C@@]4(C)[C@H](O)C3)C(O)C2O)C1O` (some centres not stated), for which, in assay [1], the Potency result is “inactive”. The Potency in assay [2] is 430 nM (active). Take `CN(N=O)c1ccc(O)c(O)c1`: the result in assay [3] was inactive.

Consider `COC(=O)C1(C)CCC(O)C2(C)c3c(O)cc(C(C)C)cc3C(O)C(OC(C)=O)C12` (configuration not stated), for which the Potency entry in assay [1] and in assay [2] was “inactive” each time.

Regarding `CN1C(=O)N(c2ccc(C#N)c(C(F)(F)F)c2)C(=O)[C@]1(CO)c1ccccc1`, the Potency result in assay [1] and in assay [2] was “inactive” each time.
